Source: PubChem (Sanford-Burnham Center for Chemical Genomics)
Most compounds without a hit are left out; they make up all but 31% or so of the library.
CYP2C9 inhib = blockers of cytochrome P450 2C9 activity – biochemical, luminescence, ADME assay, primary screen. P11712. CYP2C9 Supersomes, luciferin-H conversion. inhibition, % at 5 µM. 96,000 compounds, 20% hits. AID 777, 2007;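 active = blocking of liver enzyme CYP2C9 beyond about 50% at 5 µM, limit read from the data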
Target sequence (P11712 whole entry, looked up): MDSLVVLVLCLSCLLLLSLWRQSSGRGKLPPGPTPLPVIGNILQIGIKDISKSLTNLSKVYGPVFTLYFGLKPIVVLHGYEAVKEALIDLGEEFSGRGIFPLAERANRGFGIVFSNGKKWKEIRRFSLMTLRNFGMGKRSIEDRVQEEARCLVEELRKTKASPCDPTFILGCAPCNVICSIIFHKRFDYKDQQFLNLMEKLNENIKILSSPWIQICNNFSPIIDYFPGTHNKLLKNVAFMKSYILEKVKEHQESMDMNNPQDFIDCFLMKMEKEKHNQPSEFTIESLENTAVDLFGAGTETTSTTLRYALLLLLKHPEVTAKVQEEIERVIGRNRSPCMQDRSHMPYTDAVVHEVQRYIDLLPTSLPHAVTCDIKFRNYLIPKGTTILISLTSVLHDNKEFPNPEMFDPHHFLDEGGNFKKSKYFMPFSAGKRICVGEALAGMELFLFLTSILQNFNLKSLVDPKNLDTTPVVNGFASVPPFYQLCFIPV
CYP2C19 activ = human CYP2C19 activators, primary screen, biochemical, luminescence; AID 1025, 2008; activation factor at 5 µM; recombinant CYP2C19, luciferin-H EGE luminescence; hits give high values; 0 = fully inhibited enzyme, 1 = untreated enzyme; Cytochrome P450 2C19 (Homo sapiens), P33261; 96,000 tested, under 10 active;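 active = activation factor of at least 2 at 5 µM in the primary screen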;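 note: 0 = wells with 2.5 mM tranylcypromine and 1 = vehicle-only wells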
CYP2C19 inhib = blockers of cytochrome P450 2C19 activity – biochemical, luminescence, ADME assay, primary screen; P33261; CYP2C19 Supersomes, luciferin-H EGE luminescence, 30 min; inhibition, % at 5 µM; 96,000 compounds, 21% hits; AID 778, 2007;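 active = CYP2C19 inhibition above a set limit at 5 µM in the primary screen, cut at about 50% in these data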;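 note: plate controls were negative control wells for no effect and 2.5 mM tranylcypromine positive control for full effect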
PLAP activator = PLAP enzyme activators, biochemical, luminescence, HTS; activation fold at 20 µM; purified PLAP enzyme, luminescent substrate read-out; hits give high values; AID 696, 2007; Alkaline phosphatase, placental type (Homo sapiens), P05187; 96,000 compounds, 1.2% hits; in the data active = activation fold above about 2
CYP2C9 act = human CYP2C9 activators, primary screen, biochemical, luminescence; Cytochrome P450 2C9 (Homo sapiens), P11712; recombinant CYP2C9, luciferin-H conversion; hits give high values; factor 1 = untreated enzyme, 0 = blocked; activation factor at 5 µM; 96,000 compounds, 1.4% hits;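 active = activation factor of 2 or more for CYP2C9 at a 5 µM dose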;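 note: 0 = sulfaphenazole-blocked wells and 1 = vehicle-only wells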
* hit, by the source's call; x = no result given.

SMILES	CYP2C9 inhib	CYP2C19 activ	CYP2C19 inhib	PLAP activator	CYP2C9 act
COc1ccc(C2C(C#N)=C(N)Oc3n[nH]c(C)c32)cc1Cn1cc([N+](=O)[O-])cn1 (stereo not drawn)	66.8*	0.8	21.2	1.4	0.3
Cc1sc2ncn(CC(=O)OCC(=O)NC(C)(C)C)c(=O)c2c1C	36.2	0.7	26.2	1.1	0.6
O=c1c(/C=N/O)coc2ccc3ccccc3c12	-95.7	1	-0.1	0.9	2*
CC(C)n1c(C(=O)OCC(=O)NCc2ccc3c(c2)OCO3)cc2occc21	58.9*	0.9	11.6	1	0.4
CC1CCN(C(=S)c2ccc(O)cc2)CC1	-9.4	0.5	45.3	0.9	1.1
COC(=O)c1ccc(CN(C)S(=O)(=O)c2ccc(C)cc2)o1	57.8*	0.1	90.7*	1	0.4
Cc1cc(C)c(OCC(=O)Nc2ccc3c(c2)OCO3)cc1C	-9.1	0.8	20.7	0.9	1.1
CCOC(=O)c1ccc(NC(=O)CSc2n[nH]c(-c3ccncc3)n2)cc1	96.4*	0.5	47.9	1.1	0
O=C(NCCCn1ccnc1)c1noc2c1CCCC2	84.8*	0.3	68.6*	0.9	0.2
COc1ccc(N2CCN(C(c3cc4cc(C)ccc4[nH]c3=O)c3nnnn3Cc3ccccc3)CC2)cc1 (stereo not drawn)	23.2	0.8	21.3	1.6	0.8
COc1ccc(CNC(=O)C(C)OC(=O)c2cccn2C)cc1 (stereo not drawn)	35.5	0.2	78.1*	1.1	0.6
CCN1CCN(c2nc(C)c3c(n2)CCCC3=O)CC1	11.8	1.2	-17.6	0.8	0.9
COC(=O)c1noc(-c2ccc(C)cc2)n1	-11.1	1.1	-5.1	0.9	1.1
COc1cccc(N2CCN(C(=O)CN(C)S(=O)(=O)c3ccc4c(c3)CCC(=O)N4)CC2)c1	45.7	0.9	12.9	1.6	0.5
COc1ccc(OCCCC(=O)Nc2ccc3c(c2)OCO3)cc1	68.2*	0.6	41.4	0.9	0.3
O=C(NCc1cccnc1)c1sc2cc(Cl)ccc2c1Cl	45.5	0.2	78.9*	0.9	0.5
COc1ccc(-c2nnc3sc(COc4ccccc4)nn23)cc1	26.5	0.6	35.6	0.7	0.7
COc1ccccc1NC(=O)c1sc2ncn(Cc3ccccc3C)c(=O)c2c1C	-49.6	0.7	34.4	1	1.5
COC(=O)CSc1nnc(-c2ccco2)n1Cc1ccco1	-6.5	1	0.5	1.1	1.1
Cc1cccc(C(=O)NC2CCN(CC(=O)N3CCOCC3)CC2)c1	-0.9	1.1	-6.4	1.1	1
O=C(O)CCCNc1cc(N2CCC3(CC2)OCCO3)c2noc3c2c1C(=O)c1ccccc1-3	60.7*	0.7	25.6	1.1	0.4
COC(=O)c1ccc(CNC(=O)/C=C/c2cc([N+](=O)[O-])ccc2OC(F)F)cc1	1.2	0.9	10.8	0.9	1
CC(C)CN(C#N)c1nc(N2CCOCC2)nc(N2CCOCC2)n1	51.1*	0.8	20.4	1.1	0.5
CCN(CC)C(=O)CSc1nnc(-c2ccco2)n1N	-7.3	1.1	-9.2	1	1.1
COc1ccc(N(C(=O)Cc2cccs2)C(C(=O)NC2CCCCC2)c2cccn2C)cc1 (stereo not drawn)	-7.8	1	2.8	0.8	1.1
SMILES	CYP2C9 inhib	CYP2C19 activ	CYP2C19 inhib	PLAP activator	CYP2C9 act
C(=N\n1cnnc1SCc1ccccc1)/c1ccco1	19.0	0.9	12.1	1.1	0.8
O=C(Nc1nc(-c2ccc3c(c2)OCO3)cs1)C1COc2ccccc2O1 (stereo not drawn)	79.7*	0.6	38.9	1	0.2
Cc1ccc(N(CC(=O)NCc2ccccc2Cl)S(=O)(=O)c2cccs2)cc1	65.0*	0.4	64.1*	0.9	0.3
Cc1ccc(-n2cc(C(=O)c3ccccc3O)cn2)cc1	-5.2	0.4	60.7*	1	1.1
COC(=O)C1=C(C(=O)c2ccc(C)cc2)C(c2ccc(OC)c(OC)c2)n2nnnc2N1 (stereo not drawn)	-23.1	1.1	-9.2	1.1	1.2
O=C1CCCCC1C(Nc1ccc(Cl)cc1)c1ccccc1 (stereo not drawn)	88.9*	0.2	82.2*	1	0.1
CN1CCN(c2nc3c(c(=O)[nH]c(=O)n3C)n2CCSc2ncccn2)CC1	8.7	1	-4.1	1	0.9
Cc1ccc2[nH]c(=O)c(C3C(C#N)=C(N)Oc4c3ccc3cccnc43)cc2c1 (stereo not drawn)	62.1*	1.1	-13.8	2.2*	0.4
